Test results taken from PubChem BioAssay (NCATS).
Inconclusive results are not listed. A call without a number means that no potency is given here. Activity calls are given as the source filed them. The call rests on the fitted dose curve; in most records, active means well fitted curve in the direction sought with a large enough effect; inconclusive means small, poorly fitted or top-dose-only effect, or another doubt; inactive means no such curve, though single readings can be large; an effect the other way counts as inactive or inconclusive.

Columns and labels:
[1] = P-glycoprotein substrates identified in KB-3-1 adenocarcinoma cell line, qHTS therapeutic library screen (AID 1346986); further: nearly all actives have a fitted effect of over 60% in size
In short: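 Viability read by CellTiter-Glo after 72 h compound exposure in dose-response of KB-3-1 and KB-8-5-11 (P-gp-high) cells. Hits needed AC50 < 10 uM, >50% maximum response and curve class -1.1 to -2.4. Cherry-picks retested ± tariquidar, including pcDNA/MDR-19 HEK-293 pair.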

[2] = P-glycoprotein substrates identified in KB-8-5-11 adenocarcinoma cell line, qHTS therapeutic library screen (AID 1346987); further: nearly all actives have a fitted effect of over 65% in size
In short: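 Luminescence from CellTiter-Glo, read 5 min after addition, quantified survival of KB-8-5-11 (P-gp-overexpressing) cells exposed to compounds for 72 h. AC50 was derived from concentration-response curves.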

SMILES	Potency [1]	Potency [2]
Cc1c(N2C(=O)c3ccc(C(=O)O)cc3C2=O)c(=O)n(-c2ccccc2)n1C	inactive	inactive
NCCOCCOCCNC(=O)Cc1ccc(Nc2nc(NCc3ccc(F)cc3)nc(NCC3CCCCC3)n2)cc1	inactive	inactive
COC(=O)C1=COC(OC2OC(CO)C(O)C(O)C2O)C2C1CC(OC(=O)C(O)CC(=O)O)C2C (configuration not stated)	inactive	inactive
CC(C)C1=CC2=CCC3[C@](C)(CCC[C@@]3(C)C(=O)O)C2CC1O (some centres not stated)	inactive	inactive
C[C@]12CC[C@@H]3c4ccc(O[C@@H]5O[C@H](C(=O)O)[C@@H](O)[C@H](O)[C@H]5O)cc4CC[C@H]3[C@@H]1CCC2=O	inactive	inactive
COC(=O)C1C(c2ccc(O)cc2)C(C(=O)OC)C1c1ccc(O)cc1 (configuration not stated)	inactive	inactive
COc1c2c(c(C)c3c1C(=O)OC3)O[C@@]1(C)C[C@@H](O)[C@]34O[C@](OC)(CC[C@]3(C)[C@H]1C2)OC4(C)C	inactive	inactive
NCCCC[C@H](NC(=O)[C@@H]1Cc2ccccc2CN1C(=O)CCC(=O)c1ccccc1)C(=O)NCC(c1ccccc1)c1ccccc1	inactive	inactive
COC(=O)C1=CO[C@@H](O[C@@H]2O[C@H](CO)[C@@H](O)[C@H](O)[C@H]2O)[C@@H]2[C@@H](C)[C@@H](O)C[C@H]12	inactive	inactive
CC(/C=C/C1(O)C(C)(C)CC(O)CC1(C)O)OC1OC(CO)C(O)C(O)C1O (configuration not stated)	inactive	inactive
CC(=O)O[C@H](C[C@@H](C)[C@H]1C(=O)[C@H](O)[C@@]2(C)[C@@H]3CCC4C(C)(C)[C@@H](O[C@@H]5OC[C@H](O)[C@H](O)[C@H]5O)CC[C@@]45C[C@@]35CC[C@]12C)[C@@H]1OC1(C)C (some centres not stated)	inactive	inactive
